From the supplement of paper PMC12024529
Values joined by “and” are separate entries in the source; they are usually repeats but may differ in a detail not shown here. Equal values may be shown once.

system: HEK293 WT BDD-FVIII-Gluc; assay: secreted FVIII-Gluc luciferase Z-score vs DMSO control; higher = more FVIII-Gluc secretion; conditions: 5 µM
Method: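 Natural plant-compound library (480 compounds, ST catalogue IDs) screened on HEK293 cells stably expressing WT BDD-FVIII-Gaussia luciferase fusion at 5 µM. Secreted Gluc activity in the medium is given as a Z-score relative to DMSO controls.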

SMILES	secreted FVIII-Gluc luciferase Z-score
O=c1c(O)c(-c2ccc(O)cc2O)oc2cc(O)cc(O)c12	0.571
C[C@H](C(=O)O)c1cccc(C(=O)c2ccccc2)c1	0.342
C[C@H]1[C@H](C)CC[C@]2(C(=O)O)CC[C@]3(C)C(=CC[C@@H]4[C@@]5(C)CC[C@H](O)C(C)(C)[C@@H]5CC[C@]43C)[C@H]12	0.136
CC(C)=CCC/C(C)=C\COc1c2ccoc2cc2oc(=O)ccc12	-0.466
N=C(N)NCCC[C@H](N)C(=O)O	0.938
CC(C=CC1=C(C)CCCC1(C)C)=CC=CC(C)=CCO	0.89
COc1cc2c(C=O)c3c4c(cc(OC)c(OC)c4c2cc1OC)CCN3C	0.315
CN1CCc2cc3c(cc2C(=O)Cc2ccc4c(c2C1)OCO4)OCO3	-0.0429
O=c1c(-c2ccc(O)cc2)coc2cc(O)cc(O)c12	-1.4
NC(Cn1ccc(=O)c(O)c1)C(=O)O (stereo not given)	0.208
O=c1cc(-c2ccccc2)oc2cc(O)c(O)c(O)c12	-0.284
CCC(C)C(=O)O[C@H]1C[C@@H](C)C=C2C=C[C@H](C)[C@H](CC[C@@H]3C[C@@H](O)CC(=O)O3)[C@H]21 (stereo not given in full)	-0.369
CC1=CCC2(C)CCC(O)(C(C)C)C2C(OC(=O)c2ccc(O)cc2)C1 (stereo not given)	0.752
Nc1ccccc1C(=O)CC(N)C(=O)O (stereo not given)	-1.11
Nc1ncnc2c1ncn2[C@@H]1O[C@H](CO)[C@@H](O)[C@H]1O	0.566
COc1ccc2c3c1OC1C(O)C=CC(C=C2)C31CCN(C)C (stereo not given)	-0.171
O[C@@H]1COC2C1OC[C@@H]2O (stereo not given in full)	0.547
O=C1CC(c2ccc(O)cc2)Oc2cc(O)cc(O)c21 (stereo not given)	-0.524
Cc1cc(O)cc(O)c1	0.642
CC/C=C\C/C=C\C/C=C\CCCCCCCC(=O)O	0.636

SMILES	secreted FVIII-Gluc luciferase Z-score
COc1cc2c(C)c3c4c(cc(OC)c(OC)c4c2cc1OC)CCN3C	-1.2
CC(=O)O[C@H]1C(=O)[C@@]2(C)C([C@H](OC(=O)c3ccccc3)[C@]3(O)C[C@H](OC(=O)[C@@H](O)[C@@H](NC(=O)c4ccccc4)c4ccccc4)C(C)=C1C3(C)C)[C@]1(OC(C)=O)CO[C@@H]1C[C@@H]2O (stereo not given in full)	-3.56
C[C@H]1c2ccoc2CC2[C@H]1CCC1[C@@](C)(CC(=O)O)CCC[C@]21C (stereo not given in full)	0.392
OC[C@H]1O[C@@H](O[C@@H]2[C@@H](CO)O[C@](O)(CO)[C@H]2O)[C@H](O)[C@@H](O)[C@H]1O	0.26
Cc1c(-c2c(C)c(=O)c3c(C(C)C)c(=O)c(=O)c(C=O)c-3c2=O)c(O)c2c(C=O)c(O)c(O)c(C(C)C)c2c1O	-0.893
C/C=C(\C)C(=O)OC1CC2(C)OC2C(OC(C)=O)C2(C)CCC(O)(C(C)C)C12 (stereo not given)	-0.754
CC[C@@H]1[C@H]2CCCCN3[C@H]2[C@H](C[C@H]3[C@@H]2C[C@H](C)C(=O)O2)[C@@H]2[C@H]1OC(=O)[C@H]2C	-0.0302
O=c1c(O)c(-c2cc(O)c(O)c(O)c2)oc2cc(O)cc(O)c12	0.93
COc1ccc2cc1Oc1ccc(cc1)C[C@H]1c3cc(c(OC)cc3CCN1C)Oc1c(OC)c(OC)cc3c1[C@H](C2)N(C)CC3	0.132
O=c1c(O)c(-c2ccc(O)cc2)oc2cc(O)cc(O)c12	-0.239
COc1ccc(-c2oc3ccc(C)cc3c(=O)c2O)cc1OC	-0.624
NC(=O)C1CCCN1C(=O)C(Cc1cnc[nH]1)NC(=O)C1CCC(=O)N1 (stereo not given)	0.443
COc1ccc(C2OCC3(COC(C)=O)C(C)C=C(C)C2C3C)cc1 (stereo not given)	-1.63
C[C@H]1O[C@@H](O[C@H]2[C@@H](O)C[C@H](O[C@H]3[C@@H](O)C[C@H](O[C@H]4CC[C@@]5(C)[C@H](CC[C@@H]6[C@@H]5C[C@@H](O)[C@]5(C)[C@@H](C7=CC(=O)OC7)CC[C@]65O)C4)O[C@@H]3C)O[C@@H]2C)C[C@H](O)[C@@H]1O	-4.67
OCC1(O)OC[C@H](O)[C@@H](O)[C@@H]1O (stereo not given in full)	0.437
O=C(CCc1ccc(O)cc1)c1c(O)cc(O)cc1O[C@@H]1O[C@H](CO)[C@@H](O)[C@H](O)[C@H]1O	0.224 and 0.244
Oc1ccc(/C=C/c2cc(O)cc(O)c2)cc1	0.294
OC[C@H]1O[C@@H](OC[C@H]2O[C@@H](O)[C@H](O)[C@@H](O)[C@@H]2O)[C@H](O)[C@@H](O)[C@@H]1O	0.42
C=C1CCC(O)C/C1=C\C=C1/CCCC2(C)C1CCC2C(C)/C=C/C(C)C(C)C (stereo not given)	-0.228
O=c1cc(-c2ccccc2O)oc2ccc3ccccc3c12	0.197
